From PubChem BioAssay (NCI)
About 83,000 compounds went through this panel and 20% of them were active in at least one assay; those are over-represented in the sample as a whole.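 Testing used 96-well plates and a 48-hour single-concentration exposure. Example: -40 means 40% of the starting cells died.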 Values without a mark were called inactive. Calls of active or inactive are those of the source.

Tested on: OVCAR-8 ovarian
Assay: NCI-60 one-dose screen, 48 h (100 = growth as untreated, 0 = no growth, -100 = all killed)
Details: 10 µM unless noted
Method: Growth inhibition of the OVCAR-8 human tumor cell line is measured as a screen for anti-cancer activity. Cells are grown in 96 well plates and exposed to the test compound for 48 hours. Compounds are tested at a single concentration, which is 10^-5 M for most compounds. The reported endpoint is percent growth (GI% or GIPRCNT), where numbers from 0 - 100% represent growth inhibition, and numbers from -100% - 0 represent cell death. For example, a value of 40 represents 60% growth inhibition. A value of 0 means no net growth occurred over the course of the experiment. A value of -40 indicates 40% of cells at the beginning of the experiment died by the end of the experiment. A value of -100 means all cells are dead at the end of the experiment.
NCI-60 Human Tumor Cell Lines Screen was performed using the standard one-dose NCI protocol, which is described in more detail at https://dtp.cancer.gov/discovery_development/nci-60/default.htm.
Compounds with GIPRCNT values below 10 were considered active. Activity score was based on GIPRCNT using the following formula: […]
Score is 0 for GIPRCNT values of 100 or above, 50 for GIPRCNT values of 0, and 100 for GIPRCNT values of -100.

SMILES | growth
C=C1CC[C@@H]2[C@](C)(COC(C)=O)[C@H](OC(C)=O)CC[C@@]2(C)[C@@H]1CC(Nc1ccc(S(=O)(=O)NC(C)=O)cc1)C1=CCOC1=O (stereo not given in full) | -18.2% (active)
COCCn1cc(-c2csc(-c3c[nH]c4ccc(Br)cc34)n2)c2cccnc21 | 21.8%
O=C1c2ccccc2C(=O)C1c1ccc(Br)cc1 | 102%
O=C(CC(=O)Nc1cccc(C(=O)O)c1)Nc1cccc(C(=O)O)c1 | 107%
CCN1CCN(CC(=O)Nc2nc3ccc(NCc4ccc(F)cc4)cc3s2)CC1 | 95.6%
O=C(Nc1ccccc1N1CCCC1=O)c1oc2ccc(F)cc2c1-c1cnn(-c2ccccc2)c1 | 20.5% [50 µM]
COc1cc(OC)c(C(=O)C(CN(C)C)CN(C)C)cc1OC | 104%
COc1ccc2cc(-c3ccnc4c(N=Nc5ccc(Cl)cc5)c(N)nn34)ccc2c1 | 93.9%
C#Cc1cccc(Nc2nc(C)nc3cc(NC(=O)CCl)ccc23)c1 | -15.4% (active)
CN1CCN(Cc2ccc(NC(=O)c3cncc(C#Cc4cnc(N)c5ccc(F)cc45)c3)cc2C(F)(F)F)CC1 | 33.9%
COc1ccc(C(=O)c2cc3c(N)c(C(=O)Nc4ccccc4)sc3nc2C)cc1 | 25.5%
Cn1cc(-c2nn3cc(-c4cccs4)nc3s2)c2cc(F)ccc21 | 51.4%
Cc1ccc(C(=O)c2ccc(CC(=O)N=Nc3c(O)[nH]c4ccc(Br)cc34)n2C)cc1 | 94.9%
CCCCCCCCCCCCCCCCCCOc1ccccc1CC(=O)NCC[N+]1(C)CCCCC1 | 57.1%
CN(CCCNC(=O)CCOCCOCCOCCNC(=O)Cc1ccc2ccc3cccc4ccc1c2c34)CCCNc1cc(-c2ccc3ccccc3c2)nc2ccccc12 | -37.4% (active)
CNC(=O)c1ccccc1Nc1nc(Nc2cc(OC)c(OC)c(OC)c2)ncc1Br | -20.3% (active)
CN1CCN(Cc2ccc(NC(=O)c3cncc(C#Cc4cnc5ccc(Cl)nn45)c3)cc2C(F)(F)F)CC1 | 8.97% (active)
Cc1ccc(NC(=O)Cn2c(Br)nc3c2c(=O)n(C)c(=O)n3C)cc1 | 28.4%
CN1CCN(CC(=O)Nc2ccc3ncnc(Nc4ccc(Oc5cccc(C(F)(F)F)c5)c(Cl)c4)c3c2)CC1 | 20.9%
O=C1Nc2ccccc2/C1=C\c1c[nH]c2ccc(Br)cc12 | 79.8%

SMILES | growth
Nc1nc2c(c3ncccc13)C(c1cccc(Cl)c1)Cc1ncccc1-2 (stereo not given) | 23.8%
O=C(C1CCCCC1)[C@@H]1[C@]2(C(=O)NC3CCCCC32)[C@@H]2CCCN2[C@@]12C(=O)NC1CCC(Cl)CC12 (stereo not given in full) | -64.3% [100 µM] (active)
NS(=O)(=O)c1ccc(C(=O)NN2C(=O)c3c(Br)c(Br)c(Br)c(Br)c3C2=O)cc1 | 106%
COc1ccc(/C(C)=C(/c2ccc(OCCCN(C)C)cc2)c2ccc(OC(=O)c3ccccc3)cc2)cc1 | 91.6%
CCc1ccc(CCC(=O)Nc2ncc(Cc3ccccc3)s2)o1 | 28.4%
O=C(Cc1ccc(/C=C/C(=O)c2ncc[nH]2)cc1)Nc1cc(C(F)(F)F)cc(C(F)(F)F)c1 | 87.1%
Cc1c(CC(=S)N2CCOCC2)nnn1-c1cccc(C(F)(F)F)c1 | 104%
Cc1cccc[n+]1C1c2ccccc2-c2ccccc21 | 96.6%
Cc1cn(-c2cc(NC(=O)c3cncc(C#Cc4c(N)ncc5ccc(F)cc45)c3)cc(C(F)(F)F)c2)cn1 | 65.2%
CN1CCN(c2ccc3nc4c(nc3c2C(F)(F)F)C(=O)c2ncccc2C4=O)CC1 | -10.9% (active)
COc1ccc2nc(Cl)c(/C=C3\CC(c4ccccc4)=NN(c4ccccc4)C3=O)cc2c1 | 41.8%
NC(=O)c1cccc([C@@H]2O[C@H](CO)[C@@H](O)[C@H]2O)c1 | 9.76% (active)
O=C1/C(=C/c2ccc(O)c(O)c2)COc2ccc(-c3ccccc3)cc21 | 26.5%
O=C(NNC(=O)c1ccc(NC(=O)c2ccccn2)cc1)Nc1ccc2ccccc2c1 | 102%
COc1ccc(Oc2nc(Nc3ccc(N4CCOCC4)cc3)ncc2NC(=O)Nc2cc(OC)cc(OC)c2)cc1 | 18.4%
CCOC(=O)c1c(C)nc2c(c1N)CC(=O)N2Cc1ccc(OC)cc1 | 13.6%
CCn1cc(CNc2ccc(C(=O)Nc3cc4cc(OC)c(OC)cc4c(C)n3)cc2)cn1 | 28%
CS(=O)(=O)c1ccc(NC(=O)c2ccccc2)nc1 | 107%
C=C(C)[C@@H]1CC[C@]2(C)[C@H](CC=C3[C@@H]4CC(C)(C)CC[C@]4(CO)CC[C@]32C)[C@@]1(C)CCCN | -85.1% (active)
CCCn1nc(C(=O)N(C)Cc2ccccc2)c2c1CCC(N1CCc3ccccc31)C2 (stereo not given) | 93.4%
